Test [1] in a line: ATG_CMV_CIS: Attagene CIS-FACTORIAL HepG2 Assay for human CMV (Internal Marker) (AID 2282928).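 Further: endpoint acts as a background internal control marker rather than a target.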 The following applies: HepG2 CMV promoter reporter, transcription factor profiling; actives raise or lower the signal. Put shortly: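 After transient transfection of HepG2 with reporter transcription units driven by cis-regulatory promoters, cells receive test chemical for 24 h. Labeled reporter amplicons, digested with HpaI, are sized and quantified by capillary electrophoresis against DMSO.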

The nature of test [2]: ATG_ISRE_CIS: Attagene CIS-FACTORIAL HepG2 Assay for human Interferon Regulatory Factor 1 (IRF1) binding to an Interferon-Stimulated Response Element (ISRE) (AID 2282948). The following applies: HepG2 ISRE cis-reporter (Attagene), mRNA transcription readout; actives raise or lower the signal. Put shortly:
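Cell-based cis-reporter assay; HepG2; 24 h exposure; reporter mRNA by RT-PCR plus capillary electrophoresis fluorescence; activity in either direction scored relative to DMSO.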

A short description of test [3]: ATG_M_32_CIS: Attagene CIS-FACTORIAL HepG2 Assay for M32 Transcription Factor (Internal Marker) (AID 2282949).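 Further: background control marker of the multiplexed CIS panel rather than a real target.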 As to conditions: HepG2 Attagene cis-factorial M32 reporter, mRNA; actives raise or lower the signal. Put shortly: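 Internal background marker read-out: RT-PCR/capillary electrophoresis fluorescence of reporter transcripts from transiently transfected HepG2 cells after 24 h chemical exposure. Activity fitted bidirectionally relative to DMSO negative control.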

Test [4] concerns the target Hepatocyte nuclear factor 6 (Homo sapiens) (UniProt Q9UBC0). The test is described as follows: ATG_HNF6_CIS: Attagene CIS-FACTORIAL HepG2 Assay for human Hepatocyte Nuclear Factor 6 (HNF6) (AID 2282952). The following applies: HepG2 Attagene cis-factorial HNF6 reporter transcription; actives raise or lower the signal. Put shortly: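 Cells are HepG2 carrying transiently transfected cis-promoter reporter units. Treatment lasts 24 h, after which reporter transcripts are reverse-transcribed, amplified, FAM-labelled and sized by capillary electrophoresis. DMSO serves as baseline.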

The target in test [5] is Heat shock factor protein 1 (Homo sapiens) (UniProt Q00613). Description: ATG_HSE_CIS: Attagene CIS-FACTORIAL HepG2 Assay for human Heat Shock Transcription Factor 1 (HSE) (AID 2282953). As to conditions: HepG2 HSE cis-reporter, Attagene RNA transcription; actives raise or lower the signal. Put shortly: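 HepG2, transient MRTU transfection, cis-promoter reporters (endogenous TF activity). 24 h compound. RNA → oligo(dT) RT → PCR → 6-FAM primer extension → HpaI cut → CE. Bidirectional fit vs DMSO.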

The nature of test [6]: ATG_RORE_CIS: Attagene CIS-FACTORIAL HepG2 Assay for human RAR-related Orphan Receptor Element (RORE) (AID 2282959). The following applies: HepG2 Attagene cis-factorial RORE reporter, mRNA; actives raise or lower the signal. Put shortly:
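HepG2 cells carrying transiently transfected cis-regulated reporter units; RORE-driven reporter mRNA quantified 24 h post-dosing by RT-PCR, 6-FAM primer extension, HpaI digestion and capillary electrophoresis. Bidirectional fit versus DMSO.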

Test [7] deals with Signal transducer and activator of transcription 3 (Homo sapiens) (UniProt P40763). Description: ATG_STAT3_CIS: Attagene CIS-FACTORIAL HepG2 Assay for human Signal Transducer and Activator of Transcription 3 (STAT3) (AID 2282963). The following applies: HepG2, Attagene cis-factorial STAT3 reporter transcription; actives raise or lower the signal. Put shortly: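 Values derive from bidirectional fits relative to DMSO of reporter mRNA levels, measured by RT-PCR with capillary electrophoresis, in HepG2 cells carrying transiently transfected cis-regulated reporter units and exposed 24 h.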

Test [8] can be described thus: ATG_TA_CIS: Attagene CIS-FACTORIAL HepG2 Assay for human TA Basal Promoter (AID 2282964). The following applies: HepG2 Attagene CIS-factorial TA basal promoter reporter; actives raise or lower the signal. Put shortly: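 Read-out: fluorescent reporter-transcript fragments resolved by capillary electrophoresis after RT-PCR and HpaI digestion. Source: HepG2 cells carrying transiently transfected multi-reporter cis constructs, treated 24 h. Endpoint fitted bidirectionally relative to DMSO.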

Test [9] is described as follows: ATG_TCF_b_cat_CIS: Attagene CIS-FACTORIAL HepG2 Assay for human T-Cell-Factor with beta-catenin (TCF/b-cat) (AID 2282965). The following applies: HepG2 TCF/beta-catenin cis-reporter transcription, actives raise or lower the signal. Put shortly: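 Cells of the HepG2 line carry transiently transfected reporter units whose promoters respond to endogenous factors. Twenty-four hours post-dosing, reporter mRNA induction is measured by fluorescent RT-PCR and capillary electrophoresis, with DMSO as baseline.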

Test [10] can be described thus: ATG_TAL_CIS: Attagene CIS-FACTORIAL HepG2 Assay for human TAL Basal Promoter (AID 2282966).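 Further: background control endpoint measuring basal TAL promoter reporter mRNA not a specific factor.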 The following applies: HepG2 Attagene cis-factorial TAL promoter reporter; actives raise or lower the signal. Put shortly:
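Steps: transfect HepG2 with multiple reporter transcription units; dose 24 h; isolate RNA, reverse-transcribe, PCR-amplify, label with 6-FAM, digest with HpaI; resolve by capillary electrophoresis. Bidirectional fitting against DMSO baseline.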

Test [11] in a line: ATG_TGFb_CIS: Attagene CIS-FACTORIAL HepG2 Assay for human Transforming Growth Factor (TGF) (AID 2282967). The following applies: HepG2 Attagene CIS TGFb reporter, mRNA transcription; actives raise or lower the signal. Put shortly:
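Transient MRTU transfection of HepG2 (FuGene 6). Dose 24 h. TriZol RNA, oligo(dT) RT, PCR, 6-FAM primer extension, HpaI cut, CE. Bidirectional fit, DMSO = baseline.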

Test [12] is described as follows: ATG_VDRE_CIS: Attagene CIS-FACTORIAL HepG2 Assay for human Vitamin D Receptor Element (VDRE) (AID 2282968). The following applies: HepG2 VDRE cis-reporter transcription, actives raise or lower the signal. Put shortly:
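Cell-based multiplexed reporter format in human liver HepG2 cells, 24 h post-dose. Fluorescence from capillary electrophoresis of reporter cDNA gives the signal, with DMSO as negative control and baseline.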

In test [13] the target is X-box-binding protein 1 (Homo sapiens) (UniProt P17861). The test is described as follows: ATG_Xbp1_CIS: Attagene CIS-FACTORIAL HepG2 Assay for human X-box Binding Protein 1 (XBP1) (AID 2282972). As to conditions: HepG2 XBP1 cis-element reporter, Attagene multiplex; actives raise or lower the signal. Put shortly:
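Fluorescence-labelled cDNA fragments from reporter transcripts, separated by capillary electrophoresis, give the signal. Source: HepG2 cells transfected with promoter-driven reporter units, harvested 24 h post-dose. DMSO served as reference for bidirectional curve fitting.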

The target in test [14] is Transcriptional activator Myb (Homo sapiens) (UniProt P10242). The test is described as follows: ATG_Myb_CIS: Attagene CIS-FACTORIAL HepG2 Assay for human Myeloblastosis (Myb) Proto-Oncogene Transcription Factor (AID 2282986). The following applies: HepG2 Attagene CIS-FACTORIAL Myb reporter transcription; actives raise or lower the signal. Put shortly:
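Transiently transfected HepG2 cells carrying a multiplexed cis-promoter reporter set report endogenous Myb activity after 24 h compound exposure. Reporter mRNA is read by RT-PCR with capillary electrophoresis of fluorescent products, fitted bidirectionally against DMSO.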

Test [15] concerns the target Nuclear respiratory factor 1 (Homo sapiens) (UniProt Q16656). Description: ATG_NRF1_CIS: Attagene CIS-FACTORIAL HepG2 Assay for human Nuclear Respiratory Factor 1 (NRF1) Orphan Gene (AID 2282987). As to conditions: HepG2 NRF1 cis-element reporter, Attagene multiplex; actives raise or lower the signal. Put shortly:
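HepG2 cells transiently transfected with multiple cis-regulated reporter units, exposed 24 h. Reporter mRNAs measured by RT-PCR, fluorescent labelling, HpaI digestion and capillary electrophoresis; bidirectional fitting against DMSO.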

The target of test [16] is Myc proto-oncogene protein (Homo sapiens) (UniProt P01106). Description: ATG_Myc_CIS: Attagene CIS-FACTORIAL HepG2 Assay for human Myelocytomatosis (Myc) Proto-Oncogene Transcription Factor (AID 2282990). As to conditions: HepG2, Attagene cis-reporter transcription factor activity; actives raise or lower the signal. Put shortly: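 Fluorescence intensity of reporter-specific cDNA fragments, separated by capillary electrophoresis, gives the signal. Transfected HepG2 cells carrying cis-promoter reporter constructs are incubated with compound for 24 h; DMSO serves as baseline.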

The nature of test [17]: ATG_NF_kB_CIS: Attagene CIS-FACTORIAL HepG2 Assay for human Nuclear Factor Kappa B (NF-kB) (AID 2282991). The following applies: HepG2 Attagene cis-factorial NF-kB reporter mRNA; actives raise or lower the signal. Put shortly: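 HepG2 cells transfected with cis-promoter-driven reporter units, so endogenous transcription factor activity is measured. Reporter mRNA quantified 24 h after dosing by RT-PCR and capillary electrophoresis, with bidirectional fitting against DMSO.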

The nature of test [18]: ATG_NRF2_ARE_CIS: Attagene CIS-FACTORIAL HepG2 Assay for human Nuclear Factor Erythroid 2 Related Factor 2 (NFR2) response to Antioxidant Response Elements (ARE) (AID 2282992). The following applies: HepG2 Attagene ARE/NRF2 reporter, transcription factor activity; actives raise or lower the signal. Put shortly: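 Multiplexed reporter mRNA profiling in HepG2 after a 24 h chemical exposure. Curves fitted in both directions relative to DMSO negative control.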

A short description of test [19]: ATG_Oct_MLP_CIS: Attagene CIS-FACTORIAL HepG2 Assay for human Octamer-Binding Transcription Factor (Oct) (AID 2282993). The following applies: HepG2 Attagene cis-factorial Oct reporter, mRNA; actives raise or lower the signal. Put shortly:
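Transient MRTU transfection of HepG2 → 24 h compound treatment → RNA isolation, reverse transcription, PCR → 6-FAM primer extension, HpaI digest → capillary electrophoresis. Activity fitted both directions against DMSO.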

The target in test [20] is Cellular tumor antigen p53 (Homo sapiens) (UniProt P04637). The test is described as follows: ATG_p53_CIS: Attagene CIS-FACTORIAL HepG2 Assay for human p53 Transcription Factor (AID 2282994). As to conditions: HepG2 p53 cis-element reporter, Attagene mRNA; actives raise or lower the signal. Put shortly:
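Multiplexed reporter mRNA assay in human HepG2 liver cells; cis-regulated units report endogenous factor activity. Values come from bidirectional curve fitting against DMSO negative control after 24 h treatment.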

Molecules are shown by their SMILES. Calls of active or inactive are those of the source. How the source made its calls: active means hit-call score of the fitted dose curve at least 0.9, where 1 is the maximum; inactive means score below 0.9.

The term AC50 denotes the concentration at which the activity in the assay is half-maximal.

Chain of Transcriptional activator Myb (Homo sapiens) (P10242 whole entry, looked up): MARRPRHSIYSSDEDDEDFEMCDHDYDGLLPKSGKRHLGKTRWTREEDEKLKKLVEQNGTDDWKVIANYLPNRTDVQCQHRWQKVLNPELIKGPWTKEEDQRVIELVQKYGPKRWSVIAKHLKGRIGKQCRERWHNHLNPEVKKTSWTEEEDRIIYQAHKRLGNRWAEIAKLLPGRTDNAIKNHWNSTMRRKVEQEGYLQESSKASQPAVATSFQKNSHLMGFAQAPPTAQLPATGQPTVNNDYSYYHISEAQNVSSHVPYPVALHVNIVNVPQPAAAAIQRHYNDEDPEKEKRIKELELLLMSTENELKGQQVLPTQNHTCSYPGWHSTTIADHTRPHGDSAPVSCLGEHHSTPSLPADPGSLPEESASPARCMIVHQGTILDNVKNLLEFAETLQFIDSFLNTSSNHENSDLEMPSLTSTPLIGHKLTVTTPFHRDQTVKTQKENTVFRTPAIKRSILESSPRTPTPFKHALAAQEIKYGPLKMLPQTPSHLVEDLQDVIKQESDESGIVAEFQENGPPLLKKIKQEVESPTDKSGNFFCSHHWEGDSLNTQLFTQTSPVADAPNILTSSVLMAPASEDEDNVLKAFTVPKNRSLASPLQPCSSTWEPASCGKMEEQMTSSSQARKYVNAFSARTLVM
Chain of Cellular tumor antigen p53 (Homo sapiens) (P04637 whole entry, looked up): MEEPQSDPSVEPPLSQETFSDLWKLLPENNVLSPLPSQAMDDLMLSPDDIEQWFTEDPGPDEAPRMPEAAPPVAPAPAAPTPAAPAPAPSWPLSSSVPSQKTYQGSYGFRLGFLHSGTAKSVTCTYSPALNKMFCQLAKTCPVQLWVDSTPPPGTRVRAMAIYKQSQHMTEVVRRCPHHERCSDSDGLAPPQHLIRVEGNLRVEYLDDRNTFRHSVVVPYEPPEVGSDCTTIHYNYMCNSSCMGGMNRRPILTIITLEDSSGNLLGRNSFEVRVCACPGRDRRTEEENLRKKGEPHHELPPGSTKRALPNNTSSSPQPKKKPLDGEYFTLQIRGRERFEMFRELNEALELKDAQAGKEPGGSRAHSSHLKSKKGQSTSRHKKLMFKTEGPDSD
Chain of Myc proto-oncogene protein (Homo sapiens) (P01106 whole entry, looked up, the tested form may be a part): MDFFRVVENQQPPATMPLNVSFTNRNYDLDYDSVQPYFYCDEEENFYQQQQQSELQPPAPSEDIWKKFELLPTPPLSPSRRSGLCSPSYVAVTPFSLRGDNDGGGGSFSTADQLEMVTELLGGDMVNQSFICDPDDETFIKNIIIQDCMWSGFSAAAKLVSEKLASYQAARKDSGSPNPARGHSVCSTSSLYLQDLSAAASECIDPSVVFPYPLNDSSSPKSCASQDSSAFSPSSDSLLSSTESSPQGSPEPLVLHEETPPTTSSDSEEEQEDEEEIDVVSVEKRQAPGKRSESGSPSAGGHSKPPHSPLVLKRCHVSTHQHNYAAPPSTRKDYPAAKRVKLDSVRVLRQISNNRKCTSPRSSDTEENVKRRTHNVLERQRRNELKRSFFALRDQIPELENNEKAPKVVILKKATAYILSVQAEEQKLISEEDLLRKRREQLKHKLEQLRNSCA
Chain of Signal transducer and activator of transcription 3 (Homo sapiens) (P40763 whole entry, looked up): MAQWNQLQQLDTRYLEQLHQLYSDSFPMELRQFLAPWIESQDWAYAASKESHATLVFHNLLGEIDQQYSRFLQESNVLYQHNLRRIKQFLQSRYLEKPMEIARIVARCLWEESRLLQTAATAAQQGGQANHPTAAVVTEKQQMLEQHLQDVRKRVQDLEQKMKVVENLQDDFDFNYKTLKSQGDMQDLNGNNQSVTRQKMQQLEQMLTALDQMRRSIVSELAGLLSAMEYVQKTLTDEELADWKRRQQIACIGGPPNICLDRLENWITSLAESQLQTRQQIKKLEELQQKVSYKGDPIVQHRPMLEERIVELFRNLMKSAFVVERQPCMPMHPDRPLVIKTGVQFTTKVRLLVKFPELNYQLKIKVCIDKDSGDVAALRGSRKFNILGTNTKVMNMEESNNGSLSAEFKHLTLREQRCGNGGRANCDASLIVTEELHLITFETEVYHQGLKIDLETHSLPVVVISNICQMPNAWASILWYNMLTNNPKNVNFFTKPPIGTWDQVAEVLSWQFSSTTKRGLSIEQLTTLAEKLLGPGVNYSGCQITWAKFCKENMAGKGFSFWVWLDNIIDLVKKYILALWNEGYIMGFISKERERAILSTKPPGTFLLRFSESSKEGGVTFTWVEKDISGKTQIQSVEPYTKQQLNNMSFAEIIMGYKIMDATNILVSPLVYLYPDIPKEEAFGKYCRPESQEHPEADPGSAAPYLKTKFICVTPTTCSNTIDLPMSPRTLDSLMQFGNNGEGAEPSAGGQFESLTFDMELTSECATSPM
Chain of X-box-binding protein 1 (Homo sapiens) (P17861 whole entry, looked up, the tested form may be a part): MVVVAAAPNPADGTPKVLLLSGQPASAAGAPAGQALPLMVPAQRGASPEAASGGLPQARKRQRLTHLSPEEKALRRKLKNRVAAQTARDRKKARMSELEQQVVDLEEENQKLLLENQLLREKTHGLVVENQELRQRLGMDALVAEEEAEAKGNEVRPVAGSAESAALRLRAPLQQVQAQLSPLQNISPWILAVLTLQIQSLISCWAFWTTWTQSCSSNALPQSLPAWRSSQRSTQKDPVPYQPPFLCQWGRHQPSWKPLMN
Chain of Hepatocyte nuclear factor 6 (Homo sapiens) (Q9UBC0 whole entry, looked up): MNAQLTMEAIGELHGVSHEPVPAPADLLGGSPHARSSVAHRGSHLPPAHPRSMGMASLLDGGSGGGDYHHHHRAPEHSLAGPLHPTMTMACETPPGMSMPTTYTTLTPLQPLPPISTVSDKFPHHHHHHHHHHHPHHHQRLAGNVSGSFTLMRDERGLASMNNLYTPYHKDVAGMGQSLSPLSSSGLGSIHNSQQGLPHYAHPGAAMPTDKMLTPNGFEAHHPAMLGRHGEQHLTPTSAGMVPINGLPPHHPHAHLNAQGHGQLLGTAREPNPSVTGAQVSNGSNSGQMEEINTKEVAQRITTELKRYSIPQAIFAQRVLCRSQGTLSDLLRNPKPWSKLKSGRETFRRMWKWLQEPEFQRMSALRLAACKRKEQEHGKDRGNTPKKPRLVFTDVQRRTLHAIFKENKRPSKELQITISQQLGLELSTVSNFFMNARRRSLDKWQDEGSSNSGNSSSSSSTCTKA
Chain of Nuclear respiratory factor 1 (Homo sapiens) (Q16656 whole entry, looked up): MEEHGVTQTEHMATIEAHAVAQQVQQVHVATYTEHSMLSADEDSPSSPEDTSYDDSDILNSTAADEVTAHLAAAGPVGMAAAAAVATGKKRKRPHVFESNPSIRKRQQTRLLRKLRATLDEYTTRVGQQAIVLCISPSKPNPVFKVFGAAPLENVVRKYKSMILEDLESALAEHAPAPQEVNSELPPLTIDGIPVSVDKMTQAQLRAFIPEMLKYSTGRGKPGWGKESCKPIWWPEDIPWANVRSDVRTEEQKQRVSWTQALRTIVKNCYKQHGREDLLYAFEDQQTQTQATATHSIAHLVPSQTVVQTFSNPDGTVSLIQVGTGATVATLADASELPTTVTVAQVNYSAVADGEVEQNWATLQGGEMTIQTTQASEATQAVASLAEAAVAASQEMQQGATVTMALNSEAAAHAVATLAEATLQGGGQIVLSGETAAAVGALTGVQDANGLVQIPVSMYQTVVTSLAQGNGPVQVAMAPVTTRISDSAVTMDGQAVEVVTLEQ
Chain of Heat shock factor protein 1 (Homo sapiens) (Q00613 whole entry, looked up): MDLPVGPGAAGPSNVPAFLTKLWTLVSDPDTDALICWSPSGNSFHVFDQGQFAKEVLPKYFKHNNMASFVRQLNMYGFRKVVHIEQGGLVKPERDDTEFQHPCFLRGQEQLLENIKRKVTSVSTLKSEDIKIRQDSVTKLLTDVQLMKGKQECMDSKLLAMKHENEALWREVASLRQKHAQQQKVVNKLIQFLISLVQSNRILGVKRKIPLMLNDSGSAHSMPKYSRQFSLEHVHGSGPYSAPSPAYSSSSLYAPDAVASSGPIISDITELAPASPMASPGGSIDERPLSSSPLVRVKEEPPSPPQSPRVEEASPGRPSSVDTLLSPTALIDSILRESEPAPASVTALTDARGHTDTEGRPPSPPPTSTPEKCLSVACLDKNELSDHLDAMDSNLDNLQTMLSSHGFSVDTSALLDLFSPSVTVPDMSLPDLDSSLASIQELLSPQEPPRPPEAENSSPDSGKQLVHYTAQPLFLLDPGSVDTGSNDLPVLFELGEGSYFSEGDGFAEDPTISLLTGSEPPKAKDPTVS

On to `[CH3][Sn]([CH3])([Cl])[Cl]`, for which the call in test [1], in [2], in test [3], in [4], in [6] and in test [7] was inactive. Also, the result in test [8], in test [9], in test [10], in test [11], in test [12] and in test [13] was inactive. Also, the compound was called inactive in [14], in test [15], in [16], in [17] and in test [19]. Also, the AC50 in [5] was 114 µM (active); in test [18] it was 63.8 µM (active).
As to `CC(C)[C@@H](C(=O)O[C@@H](C#N)c1cccc(Oc2ccccc2)c1)c1ccc(Cl)cc1`, the compound was classed as inactive in test [1], in [2], in test [3], in test [4], in test [5] and in [6]. Moreover, the compound was called inactive in test [8], in test [9], in test [10], in [11], in test [13] and in test [14]. For the same compound, the call in [15], in test [16], in test [17], in test [18], in test [19] and in test [20] was inactive.
For the compound `CCOC(=O)NC(=S)Nc1ccccc1NC(=S)NC(=O)OCC`, the result in [1], in [3], in [4], in test [5], in test [6] and in [7] was inactive. Also, the call in [8], in test [9], in test [10], in test [11], in test [12] and in test [13] was inactive. Also, the outcome in [14], in [15], in test [16], in test [17], in test [19] and in [20] was inactive. For the same compound, in test [18], the half-maximal activity concentration (AC50) is 5.19 µM (active).
For the compound `C=CC(=O)OCC(CC)CCCC` (stereo unspecified), the compound was called inactive in test [1], in test [2], in test [3], in test [4], in test [5] and in test [6]. Besides, the compound was classed as inactive in test [8], in [9], in test [10], in test [11], in test [12] and in test [13]. The outcome in test [14], in [15], in test [16], in test [17], in test [19] and in test [20] was inactive. The AC50 in test [18] is 100 µM (active).
`O=C(O)COc1ccccc1`: the compound was called inactive in [1], in test [2], in [3], in test [4], in test [5] and in test [7]. The call in [9], in test [10], in test [11], in [12], in test [13] and in test [14] was inactive. For the same compound, the result in [15], in test [16], in test [17], in test [18], in [19] and in test [20] was inactive.
As to `O=P(O)(Oc1ccccc1)Oc1ccccc1`, the outcome in test [1], in test [3], in test [4], in test [5], in [6] and in test [7] was inactive. For the same compound, the compound was called inactive in test [8], in [9], in test [10], in test [11], in [12] and in test [13]. Besides, the result in test [14], in test [15], in test [16], in test [17], in test [18] and in [19] was inactive. Further, the compound was called inactive in test [20].
On to `c1ccc(P(c2ccccc2)c2ccccc2)cc1`, for which the result in test [1], in [3], in test [4], in test [5], in [6] and in test [7] was inactive. Further, the outcome in test [8], in test [10], in test [11], in test [12], in [13] and in test [14] was inactive. For the same compound, the call in test [15], in test [16], in test [17], in test [19] and in [20] was inactive. In addition, the concentration at half-maximal activity (AC50) in test [9] was 158 µM (active); in test [18] it was 21.5 µM (active).

The values above are taken from PubChem BioAssay (EPA / NIEHS).
